Assay [1] is described as follows: Cell Viability - HUV-EC-C (AID 542).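 Note: cells exposed to compound for 40 hours; % is set by controls: 0 for no effect and ±100 for the full control effect; nearly all actives have a fitted effect of over 35% in size.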 A digest of the protocol:
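qHTS cytotoxicity: HUV-EC-C, 1000 cells/well, 5 hr settle, compound 40 hr 37 °C, CellTiter-Glo, luminescence. AC50 via Hill equation.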

Assay [2] in a line: Cell Viability - SH-SY5Y (AID 544).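 Note: cells exposed to compound for 40 hours; 0% = DMSO alone and -100% = 100 µM tamoxifen; nearly all actives have a fitted effect of over 55% in size.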 In a few lines: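 Luminescent ATP read-out (CellTiter-Glo) measures loss of viable SH-SY5Y neuroblastoma cells after 40 hr compound exposure at 37 °C. AC50 values derive from standard Hill modelling of qHTS concentration-response data.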
Assay [3] in a line: Cellular Toxicity (caspase-3) SHSY5Y (AID 657). A digest of the protocol: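 Luminescent Caspase-Glo 3/7 read-out, 1 hr room temperature, follows 16 hours of compound treatment of SH-SY5Y cells at 37 °C. Normalization: DMSO basal, 10 uM staurosporine as 100%; AC50 values from Hill-equation concentration-response fits.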
The nature of assay [4]: Cellular Toxicity (caspase-3) SK-N-SH (AID 661).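 Note: 0% = DMSO basal and 100% = 10 µM staurosporine.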 A digest of the protocol:
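Human neuroblastoma SK-N-SH, 1500 cells/well, 5 hr pre-incubation, then compound 16 hr, 37 °C. Caspase-Glo 3/7 reagent, 1 hr RT, luminescence. Norm. to DMSO/10 uM staurosporine; Hill-fit AC50.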

Assay [5] in a line: Cellular Toxicity (caspase-3) H-4-II-E (AID 663).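 Note: 0% = DMSO basal and 100% = 100 µM tamoxifen.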 The following applies: Potency: caspase-3 activation. In a few lines:
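Rat hepatoma H-4-II-E cells (1500/well) plated 5 hr, then exposed to compound titrations for 16 hr at 37 °C. Caspase-Glo 3/7 luminescence read after 20 min at RT; data normalized to DMSO and 100 uM tamoxifen, AC50 from Hill fits.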

A short description of assay [6]: MultiTox-Fluor Cytotoxicity Assay - LYMP1-001 - Dead Cells (AID 946).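 Note: 0% = DMSO and 100% = tetraoctylammonium bromide.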 A digest of the protocol:
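In this qHTS, 15 uM tetraoctylammonium bromide defined 100% and DMSO defined basal activity. Lymphoblastoid cells (LYMP1-001, 2500 per well) received compound for 16 hr at 37 C before a fluorogenic dead-cell substrate readout at 485/520 nm.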

Assay [7] in a line: Cell Viability - LYMP1-002 - Assay at 16 hr (AID 948).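 Note: 0% = DMSO alone and full effect = 92 µM tetraoctylammonium bromide.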 In a few lines: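 ATP luminescence (CellTiter-Glo) was measured after 16 hr compound exposure at 37 C of 2500 lymphoblastoid LYMP1-002 cells per well. Concentration-response curves were fitted with the Hill equation to give AC50.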
The nature of assay [8]: MultiTox-Fluor Cytotoxicity Assay - LYMP1-002 - Live Cells (AID 955). Note: % is set by controls: 0 for no effect and ±100 for the full control effect. A digest of the protocol:
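Read-out is live-cell protease activity (cell-permeant GF-AFC substrate, fluorescence Ex/Em=405/510), where a decrease indicates acute toxicity. Human lymphoblastoid cells were treated 16 hours at 37 C in a concentration series, and AC50 values came from standard Hill modelling.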

The nature of assay [9]: Cell Viability - LYMP2-013 (AID 970).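 Note: series mostly up to about 92 µM; 0% = DMSO only and full inhibition = tetraoctylammonium bromide control; nearly all actives have a fitted effect of over 55% in size.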 In a few lines: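 qHTS; 2500 lymphoblastoid cells/well; 5 hr 37 C settle; cpd 24 hr 37 C; CellTiter-Glo, 30 min RT; luminescence. AC50 = Hill fit.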
Assay [10] can be described thus: Cell Viability - LYMP2-017 (AID 972). Note: series mostly up to about 92 µM; % is set by controls: 0 for no effect and ±100 for the full control effect; nearly all actives have a fitted effect of over 55% in size. A digest of the protocol: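 2500 cells/well, 5 h 37 C; cpd 24 h 37 C in complete medium; CellTiter-Glo, 30 min RT; luminescence (ATP). AC50 via Hill fit, qHTS.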
The nature of assay [11]: Cell Viability - LYMP2-007 (AID 979).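 Note: cells exposed to compound for 24 h before reading; 0% = DMSO only and the negative end = 92 µM tetraoctylammonium bromide; nearly all actives have a fitted effect of over 60% in size.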 A digest of the protocol: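 Luminescent ATP signal (CellTiter-Glo) serves as the viability read-out after 24 hr compound treatment of lymphoblastoid cells in complete medium at 37 C. Concentration-response data were fitted to the Hill equation to give AC50 values.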
The nature of assay [12]: Cell Viability - LYMP2-010 (AID 981). Note: % is set by controls: 0 for no effect and ±100 for the full control effect; nearly all actives have a fitted effect of over 55% in size. A digest of the protocol: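 Luminescent ATP signal (CellTiter-Glo) served as the viability read-out. Cells of the human lymphoblastoid line were treated with compound over a concentration range for 24 hours at 37 C, and AC50 values came from Hill-equation modeling.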
Assay [13] can be described thus: Cell Viability - LYMP2-012 (AID 982).
A short description of assay [14]: Cell Viability - LYMP2-018 (AID 985).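 Note: compound exposure lasted 24 hr at 37 °C; plate controls were DMSO only for no effect and tetraoctylammonium bromide at 92 µM for full effect; nearly all actives have a fitted effect of over 50% in size.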 In a few lines: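 Luminescent ATP signal (CellTiter-Glo, read after 30 min at room temperature) reports viable cells after 24 hr compound treatment at 37 C. Concentration-response data were fitted to the standard Hill equation for AC50.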
Assay [15] in a line: Cell Viability - LYMP2-020 (AID 986). A digest of the protocol:
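Luminescent ATP signal (CellTiter-Glo, 30 min at room temperature) is the read-out after 24 h compound treatment of lymphoblastoid cells at 37 C. AC50 values come from Hill-equation fits across concentrations.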

Assay [16] is described as follows: Cell Viability - LYMP2-022 (AID 987). In a few lines: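 qHTS: human lymphoblastoid cells 2500/well; 5 hr 37 C; cpd added; 24 hr 37 C; CellTiter-Glo, 30 min RT; luminescence. AC50 via Hill fit; tetraoctylammonium bromide positive ctrl.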
Assay [17] can be described thus: Cell Viability - LYMP2-024 (AID 988).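 Note: plate controls were DMSO only for no effect and 92 µM tetraoctylammonium bromide for full effect; nearly all actives have a fitted effect of over 60% in size.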 A digest of the protocol:
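Steps: seed 2500 cells/well, 5 hr 37 C; add compound, 24 hr 37 C; add CellTiter-Glo, 30 min room temperature; read luminescence. AC50 derived by Hill modelling of concentration-dependent ATP loss.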

Assay [18] can be described thus: qHTS assay for small molecule antagonists of retinoid X receptor alpha signaling (AID 588546).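 Note: cells stimulated with 9-cis-retinoic acid as agonist; % is set by controls: 0 for no effect and ±100 for the full control effect.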 The following applies: HEK293T RXRa-UAS-bla, beta-lactamase ratio, antagonist mode; measured here: W530 green channel, cytotoxicity proxy. A digest of the protocol:
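Beta-lactamase reporter inhibition, read as CCF4 fluorescence ratio (ex 405, em 460/530 nm) after 2 h at RT. HEK293T UAS-bla cells, 2500/well, were stimulated with 9-cis-RA at 500 or 100 nM final alongside test compound for 18 h at 37 C.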
A general note: Quantitative high-throughput screening tests each substance at several concentrations.

Assay [19] is described as follows: qHTS assay for small molecule agonists of the antioxidant response element (ARE) signaling pathway measured by Nrf2-dependant transcriptional activity - cell viability counter screen (AID 720653; active = well fitted curve in the direction sought with a large enough effect in the repeat runs; an effect the other way counts as inactive or inconclusive; note: % is set by controls: 0 for no effect and ±100 for the full control effect). To be noted: ARE-bla HepG2 viability, CellTiter-Glo ATP luminescence, 16 h; max response: stronger effect = lower value. In a few lines: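 ARE-bla HepG2 cells treated with compounds for 16 h at 37C; this counter screen measures viability as intracellular ATP by CellTiter-Glo luminescence after 30 min at room temperature.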

Assay [20] is described as follows: qHTS assay for cell viability of HEK293 cells (AID 743288). Note: % is set by controls: 0 for no effect and ±100 for the full control effect; nearly all actives have a fitted effect of over 50% in size. The following applies: ATP luminescence (CellTiter-Glo), 18 h; max response: stronger effect = lower value. In a few lines: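 Total intracellular ATP, measured with a luciferase-coupled reagent, indicates the number of viable HEK293 cells. Exposure to test chemicals lasts 18 h at 37 C in 1,536-well format at 2,000 cells/well.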

The record followed here is PubChem BioAssay (NCATS).

Where “and” joins values, the source holds several entries; their conditions need not be identical. Equal values may be shown once. Records with an inconclusive call do not appear. Calls of active or inactive are those of the source. Unless noted, calls come from the whole dose curve; as a rule, active = well fitted curve in the direction sought with a large enough effect; inconclusive = small, poorly fitted or top-dose-only effect, or another doubt; inactive = no such curve, though single readings can be large; an effect the other way counts as inactive or inconclusive.

Take `COC(=O)CCCCC(=O)OC`: the result in assay [1], in assay [3] and in [4] was inactive. Besides, the Potency entry in assay [2], in assay [5], in assay [6], in assay [7], in assay [8] and in [9] was “inactive” throughout. Also, the Potency entry in assay [10], in [11], in assay [12], in assay [13], in assay [14] and in [15] was “inactive” each time. Further, the Potency result in assay [16] and in assay [17] was “inactive” throughout. Moreover, the max response in assay [18] was -7.1% and -4.41% and 10.6%; in assay [19], -2.58% (inactive) and 2.67% (inactive) and 6.18% (inactive); in [20], -0.912% (inactive) and -4.94% (inactive) and -1.91% (inactive).
As to `Nc1ccc(S(=O)(=O)O)cc1`, the compound was classed as inactive in assay [1], in assay [3] and in [4]. For the same compound, the Potency result in [2], in assay [5], in [6], in assay [7], in assay [8] and in assay [9] was “inactive” each time. Besides, the Potency entry in [10], in [11], in assay [12], in [13], in assay [14] and in assay [15] was “inactive” in each case. Moreover, the Potency entry in [16] and in assay [17] was “inactive” throughout. For the same compound, the max response in assay [18] is -0.278%; in assay [19], 0.96% (inactive) and 3.16% (inactive); in assay [20], -3.43% (inactive) and 3.86% (inactive).
In the case of `CN(C)CCCCCCN(C)C`, the compound was classed as inactive in assay [1], in assay [3] and in assay [4]. Also, the Potency result in assay [2], in [5], in assay [6], in assay [7], in assay [8] and in assay [9] was “inactive” in each case. In addition, the Potency entry in assay [10], in assay [11], in assay [12], in assay [13], in assay [14] and in assay [15] was “inactive” each time. Besides, the Potency entry in assay [16] and in assay [17] was “inactive” throughout. The max response in assay [18] was -0.59%; in assay [19], 1.08% (inactive); in [20], -4.75% (inactive).
With `Cc1ccc([N+](=O)[O-])cc1N`, the outcome in assay [1], in [3] and in [4] was inactive. Also, the Potency result in [2], in assay [5], in assay [6], in assay [7], in [8] and in assay [9] was “inactive” in each case. Further, the Potency result in assay [10], in assay [11], in assay [12], in assay [13], in [14] and in assay [15] was “inactive” in each case. Further, the Potency entry in [16] and in [17] was “inactive” in each case. The max response in assay [18] was -2.85% and -10.6%; in [19], -2.84% (inactive) and 7.73% (inactive); in assay [20], -2.6% (inactive) and -12% (inactive).
Turning to `CC(C)=CCCC(C)CCO` (stereo not given), the outcome in [1], in [3] and in assay [4] was inactive. Moreover, the Potency entry in assay [2], in [5], in assay [6], in assay [7], in assay [8] and in assay [9] was “inactive” each time. The Potency entry in assay [10], in assay [11], in [12], in assay [13], in [14] and in assay [15] was “inactive” each time. The Potency entry in assay [16] and in assay [17] was “inactive” in each case. Also, the max response in [18] is -7.35% and -8.91%; in [19], -2.24% (inactive) and -1.77% (inactive); in assay [20], 0.805% (inactive) and -8.34% (inactive).
`COc1c2ccoc2cc2oc(=O)ccc12`: the call in assay [1], in assay [3] and in assay [4] was inactive. Moreover, the Potency result in [2], in assay [5], in [6], in [7], in [8] and in [9] was “inactive” in each case. The Potency result in assay [10], in [11], in [12], in [13], in assay [14] and in [15] was “inactive” in each case. The Potency entry in assay [16] and in [17] was “inactive” each time. Moreover, the values for the max response in [18], in assay [19] and in [20] were -1.57%, 3.31% (inactive) and -2.26% (inactive), respectively.
`c1ccccc1`: the result in assay [1], in assay [3] and in assay [4] was inactive. The Potency result in [2], in [5], in [6], in [7], in assay [8] and in assay [9] was “inactive” each time. In addition, the Potency entry in assay [10], in assay [11], in assay [12], in [13], in assay [14] and in [15] was “inactive” each time. For the same compound, the Potency result in [16] and in [17] was “inactive” in each case. The max response in assay [18] is 6.17% [middle of 4 runs]; in [19], -0.292% (inactive) [middle of 4 runs]; in assay [20], 0.515% (inactive) [middle of 4 runs].
`CCCCCCCCO`: the outcome in assay [1], in assay [3] and in assay [4] was inactive. Besides, the Potency result in [2], in assay [5], in assay [6], in assay [7], in assay [8] and in assay [9] was “inactive” throughout. In addition, the Potency result in assay [10], in assay [11], in assay [12], in [13], in assay [14] and in [15] was “inactive” in each case. Moreover, the Potency entry in assay [16] and in [17] was “inactive” throughout. The max response in assay [18] is -5.18% and -18.2% and -19.2%; in assay [19] it was -1.13% (inactive) and 11.2% (inactive) and -1.97% (inactive); in assay [20], 3.94% (inactive) and -5.81% (inactive) and -6.7% (inactive).
`COC(=O)c1ccc(C=O)cc1`: the result in [1], in assay [3] and in [4] was inactive. For the same compound, the Potency entry in [2], in assay [5], in assay [6], in assay [7], in [8] and in [9] was “inactive” in each case. For the same compound, the Potency entry in assay [10], in assay [11], in assay [12], in [13], in [14] and in [15] was “inactive” throughout. Also, the Potency result in assay [16] and in assay [17] was “inactive” throughout. Further, the max response is -1.3% and -26.3% in assay [18]; -1.73% (inactive) and -0.32% (inactive) in [19]; -15.6% (inactive) and -6.77% (inactive) in assay [20].
